HT1080 IDH1KD tx = HT-1080 IDH1 knockdown cell toxicity (counter line); HT-1080 IDH1 knockdown viability, ATP luminescence, 48 h; Potency, µM (titrated, usually from 46.1 µM), most hits filed as cytotoxic; AID 686971; 360,000 compounds, 2% hits
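IDH1KD HT-1080 cells, 750/well, RPMI + 5% FBS; compound pinned after 2 h settling; 48 h, 37 °C; CellTiter-Glo luminescence; % activity normalised to DMSO and no-cell wells; curves fitted, classed by r2 and efficacy.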
KB-3-1 tox = KB-3-1 parental cell cytotoxicity; KB-3-1 viability, CellTiter-Glo ATP luminescence, 72 h; Potency, µM (doses to about 46.1 µM), actives largely listed as cytotoxic; 400,000 compounds, 1.4% hits; also: nearly all actives have a fitted effect of over 60% in size
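Parental KB-3-1 viability, qHTS format: 72 h compound exposure, 37 °C; CellTiter-Glo; media-only wells and DMSO plates as controls; concentration-effect fits on corrected data.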
KB-V1 cytotox = KB-V1 MDR subline cytotoxicity; 400,000 compounds, 3.4% hits; Potency, µM (highest dose often 46.1 µM), usual class: cytotoxic; KB-V1 MDR cells viability, CellTiter-Glo, 72 h; AID 1347076; also: nearly all actives have a fitted effect of over 60% in size
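KB-V1 MDR subline cells in DMEM (phenol-red free, 10% FBS) exposed to compounds in qHTS concentration series for 72 h at 37 degrees C. Viability read by CellTiter-Glo luminescence; concentration-effect curves fitted after normalization and correction.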
ATXN viability = viability counter-screen for ATXN expression inhibitors; S2 cells (HEK-293 line with an ATXN2-luciferase reporter) viability, CellTiter-Fluor protease fluorescence, 24 h; Potency, µM (series often up to 56.7 µM), actives largely listed as cytotoxic; 400,000 compounds, 0.49% hits; also: nearly all actives have a fitted effect of over 40% in size
ATXN2 expr inh = inhibitors of ATXN2 expression | HEK-293 ATXN2-luciferase reporter, luminescence, 24 h | Potency, µM (series often up to 57 µM), actives largely listed as inhibitors | 360,000 compounds, 0.72% hits | AID 1745845; also: nearly all actives have a fitted effect of over 55% in size
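qHTS (up to 57 uM final) was run with 24 h compound exposure of reporter cells at 37 °C. Each well was multiplexed: SteadyGlo luminescence measured ATXN2-luciferase expression after a fluorogenic Gly-Phe-AFC viability readout (25 uM final).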
HT1080-NT tox = kills 2HG-producing HT-1080-NT fibrosarcoma cells; HT-1080-NT fibrosarcoma viability, CellTiter-Glo ATP luminescence, 48 h; Potency, µM (series often up to 46.1 µM), most hits filed as cytotoxic; 360,000 compounds, 1.6% hits;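 also: NT is the 2HG producing partner of a matched IDH1 knockdown line; nearly all actives have a fitted effect of over 55% in size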
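750 cells/well, RPMI + 5% FBS; 2 h settle, compound pin-transfer, 48 h at 37 degrees C. CellTiter-Glo 10 min RT, luminescence. Normalized to DMSO and media-only wells.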
Of the large screens only hits and unclear results are named; the others gave an inactive call. A selection: hits, their analogues and other compounds. The true share with any hit is near 6.2%. Calls follow the shape of the dose curve; as a rule, active = well fitted curve in the direction sought with a large enough effect; inconclusive = small, poorly fitted or top-dose-only effect, or another doubt; inactive = no such curve, though single readings can be large; an effect the other way counts as inactive or inconclusive.

Cc1cccc(NC(=S)N(CCN(C)C)Cc2cc3cccc(C)c3[nH]c2=O)c1	KB-V1 cytotox 16.4µM
OC1CCN(Cc2ccc3c(c2)CN(Cc2ccc(Oc4ncccn4)cc2)CCO3)CC1	none (no result: HT1080 IDH1KD tx, KB-3-1 tox, KB-V1 cytotox, ATXN2 expr inh, HT1080-NT tox)
CC(/C=N/NC(=O)c1ccncc1)=C\c1ccccc1	HT1080 IDH1KD tx inconclusive
O=C(C[C@H]1C[C@H](C(=O)N2CCOCC2)[C@@]2(CCC3CCCC3)c3[nH]c4cc(-c5ccco5)ccc4c3CCN2C1=O)NCc1cccc(C(F)(F)F)c1	HT1080 IDH1KD tx inconclusive, KB-3-1 tox inconclusive, KB-V1 cytotox 16µM, ATXN viability inconclusive
CN(Cc1ccccc1)S(=O)(=O)c1ccc(NC(=O)C2CCCCC2C(=O)O)cc1 (configuration not stated)	KB-V1 cytotox 21µM
CCOC(=O)c1c(-c2ccc(Cl)cc2)csc1NC(=O)CNCc1ccco1	none (no result: ATXN viability, ATXN2 expr inh)
CCc1nnc(NC(=O)c2ccc(S(=O)(=O)N3CCCCCC3)cc2)s1	HT1080-NT tox inconclusive
Cc1ccccc1-n1ncc2c(SCC(=O)N3c4ccccc4CC3C)ncnc21 (configuration not stated)	HT1080 IDH1KD tx inconclusive, KB-V1 cytotox 9.2µM, HT1080-NT tox inconclusive
COc1ccc(-c2cc(C(=O)N3CCCC3)c3ccccc3n2)cc1	KB-3-1 tox inconclusive
CCCc1c(C)c2cc(C)ccc2[nH]c1=O	KB-3-1 tox inconclusive, KB-V1 cytotox 4.1µM
CCOC(=O)Cc1nn(Cc2nc(-c3ccc(C)cc3)cs2)c(=O)c2ccccc12	KB-V1 cytotox inconclusive, HT1080-NT tox 16µM (no result: ATXN2 expr inh)
CC(C)(C)C(=O)Nc1ccccc1C(=O)Nc1cc(Cl)ccc1Cl	KB-V1 cytotox 16µM
CCOc1ccc(/C=C/C(O)=C2/C(=O)N(C)C3(C)CC2c2ccccc2O3)cc1OC (configuration not stated)	HT1080 IDH1KD tx 3.66µM, KB-3-1 tox 23.1µM, KB-V1 cytotox inconclusive, ATXN2 expr inh inconclusive, HT1080-NT tox inconclusive
COc1ccc(N(CC(=O)NC(C)c2ccccc2)S(=O)(=O)c2c(C)nn(C)c2C)cc1 (configuration not stated)	none (no result: HT1080 IDH1KD tx, HT1080-NT tox)
O=C(CN1c2cccc3cccc(c23)S1(=O)=O)NC1CCCCC1	KB-V1 cytotox 21µM
CCN(CC)CCNc1ncnc2c1sc1nc(N3CCOCC3)c3c(c12)CCCC3	KB-3-1 tox 15µM, KB-V1 cytotox inconclusive
CCc1nc(SCC(=O)Nc2cc(C)ccc2OC)c2c(C)c(C)sc2n1	KB-3-1 tox inconclusive, KB-V1 cytotox inconclusive
Cc1ccc(-c2cc(C(=O)N3N=C(C(F)F)CC3(O)C(F)F)c3ccccc3n2)cc1C (configuration not stated)	HT1080 IDH1KD tx inconclusive, KB-V1 cytotox inconclusive, ATXN viability 18µM, ATXN2 expr inh inconclusive, HT1080-NT tox inconclusive
N#Cc1ccc(OCC(=O)OCC(=O)N2CCc3ccccc32)cc1	none (no result: ATXN2 expr inh)
COc1ccc(NS(=O)(=O)c2cccc(NC(=O)c3ccccn3)c2)cc1	KB-3-1 tox inconclusive, KB-V1 cytotox 10µM (no result: ATXN2 expr inh)
COc1ccc(C2=CC(c3ccc(OC)c(OC)c3)n3nnnc3N2)c(OC)c1 (configuration not stated)	none (no result: ATXN viability)
COc1ccc(CN2CCOc3ccc(CN4CCCCC4CO)cc3C2)c(OC)c1 (configuration not stated)	none (no result: HT1080 IDH1KD tx, KB-3-1 tox, KB-V1 cytotox, ATXN2 expr inh, HT1080-NT tox)
COc1ccc(/C=N/Nc2cc(C)nc(-n3nc(C)cc3C)n2)cc1	HT1080 IDH1KD tx inconclusive, KB-3-1 tox inconclusive, ATXN viability inconclusive, ATXN2 expr inh 20µM, HT1080-NT tox inconclusive
O=C(CN1c2cccc3cccc(c23)S1(=O)=O)Nc1cccc(S(=O)(=O)N2CCOCC2)c1	KB-V1 cytotox 18µM
CCCCNC(=O)c1ccc(CS(=O)(=O)c2ccc(C)cc2)o1	none
COc1ccc(Cl)cc1NC(=O)CN(C)C1CCCCC1	KB-V1 cytotox inconclusive
Cc1ccc(NC2=CC(=O)C(=O)c3ccccc32)cc1	HT1080 IDH1KD tx 6.3µM, KB-3-1 tox inconclusive, KB-V1 cytotox 16µM, ATXN viability inconclusive, HT1080-NT tox 10µM
Cc1cccc(NC(=O)c2nc[nH]c2C(=O)Nc2cccc(C)c2)c1	HT1080 IDH1KD tx inconclusive
O=C(CSc1nnc(NC(=O)C2CC2)s1)Nc1cccc(F)c1	KB-V1 cytotox inconclusive
CCCCN(C)CCNC(=O)c1cc(-c2ccc(Cl)s2)nc2ccccc12	none (no result: HT1080 IDH1KD tx, HT1080-NT tox)
COCCOC(=O)c1[nH]c2c(c1C)C(=O)C(C(=O)OC)C(C)C2 (configuration not stated)	none
CC(C)(C)OC(=O)NCCCCCNC(=O)c1[nH]cnc1C(=O)N[C@@H](CCCCNC(=O)OC(C)(C)C)C(=O)OC(C)(C)C	KB-V1 cytotox inconclusive, ATXN viability inconclusive, ATXN2 expr inh inconclusive, HT1080-NT tox inconclusive
Clc1cccc(-c2cc3nc4c(c(NCc5ccco5)n3n2)CCCC4)c1	KB-V1 cytotox 21µM, HT1080-NT tox inconclusive
CC(=O)c1ccc(N2CCN(c3nc4c(S(=O)(=O)c5ccc(C)c(C)c5)nnn4c4ccc(Cl)cc34)CC2)cc1	none (no result: HT1080 IDH1KD tx, HT1080-NT tox)
Cc1cc(N/N=C/c2cccc(Cl)c2)nc(-n2nc(C)cc2C)n1	HT1080 IDH1KD tx inconclusive, KB-V1 cytotox inconclusive, ATXN viability inconclusive, ATXN2 expr inh inconclusive, HT1080-NT tox inconclusive
CCCn1nnc(NC(=O)c2cc(Br)cc(Br)c2OC)n1	KB-V1 cytotox 16µM
Cc1cc(NC2=CC(=O)C(=O)c3ccccc32)no1	HT1080 IDH1KD tx inconclusive, KB-3-1 tox inconclusive, KB-V1 cytotox 18µM, ATXN viability inconclusive, HT1080-NT tox inconclusive
Cc1ccc(NC(=S)N(CCN(C)C)Cc2cc3cc(C)ccc3[nH]c2=O)cc1	KB-V1 cytotox 23.1µM
CCCCCc1cc(=O)oc2c(C(CCN3CCCCC3)c3ccc(OC)cc3)c(OC)cc(OC)c12 (configuration not stated)	KB-3-1 tox inconclusive, KB-V1 cytotox inconclusive, ATXN viability 31.6µM, ATXN2 expr inh inconclusive, HT1080-NT tox inconclusive
